Hit rate of the full screen: of about 4,300 compounds, about 60 (1%) were called active.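 Rule for the calls: active = inhibition of labelled peptide binding to the formyl peptide receptor of at least 65%; inactive = the rest.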 Many of the other results were omitted from the sample, so actives are more common in it than they were.
What follows are compounds tested against fMet-Leu-Phe receptor (Homo sapiens) (UniProt P21462) (assay: small-molecule ligands of human FPR – U937-FPR cells, fMLFK-FITC, flow cytometry, primary screen (AID 362;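 for inhibition: plate controls were buffer control wells for no effect and unlabeled fMLFF blocking peptide for full effect; higher means less cell fluorescence so more probe displaced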)). Conditions: fMLFK-FITC displacement; stronger effect = higher value, concentration not given here.
Chain of fMet-Leu-Phe receptor (Homo sapiens) (P21462 whole entry, looked up): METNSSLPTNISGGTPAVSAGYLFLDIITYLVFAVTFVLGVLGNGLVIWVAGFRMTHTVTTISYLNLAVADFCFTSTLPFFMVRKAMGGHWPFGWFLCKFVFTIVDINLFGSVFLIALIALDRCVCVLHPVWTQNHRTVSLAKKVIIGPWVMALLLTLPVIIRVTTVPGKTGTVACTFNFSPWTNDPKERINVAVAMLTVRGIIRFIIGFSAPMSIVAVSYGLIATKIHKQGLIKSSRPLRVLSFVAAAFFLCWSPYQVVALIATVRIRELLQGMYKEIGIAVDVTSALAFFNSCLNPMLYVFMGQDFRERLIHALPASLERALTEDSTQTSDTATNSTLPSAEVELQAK

| Compound | inhibition |
| --- | --- |
| COc1ccc2nc(NC(=O)C(NS(=O)(=O)c3ccc4c(c3)CCN4C(C)=O)C(C)C)sc2c1 (centres undefined) | inactive |
| CCOc1ccc(C2C(C#N)=C(N)OC3=C2C(=O)CC(C)(C)C3)cc1 (centres undefined) | 15.2% (inactive) |
| CCOC(=O)c1cnc2ccc(OCC)cc2c1N1CCCCCC1 | 25.2% (inactive) |
| CCOC(=O)Oc1ccc2c(=O)c(-c3ccccc3OC)c(C(F)(F)F)oc2c1 | 36.6% (inactive) |
| CC(C)Cn1cc(C(=O)N2CCN(C(=O)c3ccco3)CC2)c2c3ccccc3n(C)c2c1=O | 4% (inactive) |
| CC(C)c1ccc(C2C3=C(CC(C)(C)CC3=O)Nc3[nH]n(-c4ccccc4)c(=O)c32)cc1 (centres undefined) | 57% (inactive) |
| Cc1ccccc1C(=O)NC1(C(F)(F)F)C(=O)Nc2c1c(=O)[nH]c(=O)n2-c1ccc(F)cc1 (centres undefined) | 12.2% (inactive) |
| COc1cc(C(C2C(=O)CC(C)(C)CC2=O)C2C(=O)CC(C)(C)CC2=O)ccc1O | 19.2% (inactive) |
| CCCc1cc2c(=O)c(-c3nc(C)cs3)c(C)oc2cc1OC(C)=O | 72.7% (active) |
| CCOC(=O)C1CCC(CN(Cc2cccc(Br)c2)S(=O)(=O)c2cccc(C(F)(F)F)c2)CC1 (centres undefined) | inactive |
| Cc1cc(NC(=O)C2CCCCC2C(=O)O)nn1Cc1ccc(Cl)cc1 (centres undefined) | 3% (inactive) |
| CCOC(=O)c1cc2c(=O)n3ccccc3nc2n(CC(C)C)c1=NC(=O)c1ccccc1OCC | inactive |
| CCCc1cc2c(=O)c(-c3nc4ccccc4s3)c(C)oc2cc1OC(C)=O | inactive |
| C=C(C)Cn1c(SCC(=O)c2ccccc2)nc2c(c1=O)C1(CCCC1)Cc1ccccc1-2 | inactive |
| COc1ccc(CNC(=O)CCCCCn2c(SCC(=O)NCC3CCCO3)nc3cc4c(cc3c2=O)OCO4)cc1 (centres undefined) | 2.8% (inactive) |
| CC(C)CCn1c(CN2CCN(C(c3ccccc3)c3ccccc3)CC2)nc2c1c(=O)n(C)c(=O)n2C | inactive |
| CC(=O)N1CCCc2cc(S(=O)(=O)NC(C(=O)NCc3cccs3)C(C)C)ccc21 (centres undefined) | inactive |
| CCCOc1ccc(C2NC(=O)NC(C)=C2C(=O)OCC(C)CCC)cc1 (centres undefined) | inactive |
| CCC(C)(C)C1CCc2c(sc(NC(=O)C3CCCCC3C(=O)O)c2C(=O)OC)C1 (centres undefined) | 80.5% (active) |
| COc1ccc(Oc2c(C(F)(F)F)oc3cc(OC(C)C(=O)OCCC(C)C)ccc3c2=O)cc1 (centres undefined) | 8% (inactive) |
| CC(=O)Oc1ccc2c(=O)c(Oc3cc(C)cc(C)c3)c(C(F)(F)F)oc2c1 | 9.4% (inactive) |

| Compound | inhibition |
| --- | --- |
| CCCOC(=O)c1c(NC(=O)C2CCCCC2C(=O)O)sc(C)c1-c1ccc(F)cc1 (centres undefined) | 17.2% (inactive) |
| O=C(COc1ccc(Cl)cc1)Oc1ccc2c3c(c(=O)oc2c1)CCC3 | 29.6% (inactive) |
| O=C(CSc1c2c(nc3ccccc13)CCCC2)Nc1ccc2c(c1)OCCO2 | inactive |
| COc1cc(C2NC(=O)NC(C)=C2C(=O)OC2CCCCCC2)ccc1O (centres undefined) | inactive |
| COc1c(OC(C)=O)ccc(C2Nc3ccc4ccccc4c3C3=C2C(=O)CC(C)(C)C3)c1[N+](=O)[O-] (centres undefined) | inactive |
| CCCOc1cc(OCCC)c2c3c(c(=O)oc2c1)CCCC3 | 7.1% (inactive) |
| CC(C)Cn1cc(C(=O)NCc2ccco2)c2c3ccccc3n(C)c2c1=O | inactive |
| COc1cc(C2C(C(=O)OC3CCCCC3)=C(C)NC3=C2C(=O)CC(C)(C)C3)cc(Cl)c1O (centres undefined) | 10.9% (inactive) |
| Cc1cc(C)c(S(=O)(=O)NCC2CCC(C(=O)NCCc3ccc(Cl)cc3)CC2)c(C)c1 (centres undefined) | 18.5% (inactive) |
| CCCN(CCC)Cc1c(O)ccc2c(=O)c(Oc3ccc(OC)cc3)c(C(F)(F)F)oc12 | inactive |
| O=C(O)CSc1nc(-c2ccccc2)nc2c1CCCC2 | inactive |
| CCCCCCc1cc2c3c(c(=O)oc2cc1OCC(=O)O)CCC3 | 74.7% (active) |
| CCOC(=O)c1ccc(-c2c(C(F)(F)F)oc3cc(O)c(CC)cc3c2=O)o1 | 79.1% (active) |
| CCOc1ccccc1C(=O)NC1(C(F)(F)F)C(=O)Nc2c1c(=O)[nH]c(=O)n2-c1ccccc1 (centres undefined) | 63.1% (inactive) |
| O=c1c(Oc2ccccc2)c(C(F)(F)F)oc2cc(O)ccc12 | 46.2% (inactive) |
| Cc1ccc(-n2c3c(c(=O)[nH]c2=O)C(NC(=O)c2ccccc2C)(C(F)(F)F)C(=O)N3)cc1 (centres undefined) | 10.6% (inactive) |
| CCOC(=O)c1c(NC(=O)C2CCCCC2C(=O)O)sc2c1CCC(C(C)(C)CC)C2 (centres undefined) | 21% (inactive) |
| O=c1oc2cc(O)cc(O)c2c2c1CCC2 | 81.6% (active) |
| COc1cc2c(C(=O)N(C)c3cccc(Cl)c3)cn(CC(C)C)c(=O)c2cc1OC | inactive |
| CN(C)c1ccc(C(c2cc(C(C)(C)C)c(O)c(C(C)(C)C)c2)N2CCOCC2)cc1 (centres undefined) | 29.2% (inactive) |
| CC(C)Cn1cc(C(=O)N2CC(C)CC(C)C2)c2c3ccccc3n(C)c2c1=O (centres undefined) | 5.3% (inactive) |

| Compound | inhibition |
| --- | --- |
| CCCc1cc(=O)oc2cc(OC(C)=O)ccc12 | 17.6% (inactive) |
| CC1=CC(C)C2(COC(=O)Nc3ccccc3)COC(c3cccnc3)C1C2C (centres undefined) | inactive |
| O=C(O)C12CC3CC(C1)CC(n1cnc([N+](=O)[O-])n1)(C3)C2 | inactive |
| CCOC(=O)C1C(c2cccc([N+](=O)[O-])c2)NC(=O)NC1(O)C(F)(F)F (centres undefined) | inactive |
| COc1cccc(C(=O)Oc2ccc(C3C4=C(CC(C)(C)CC4=O)OC4=C3C(=O)CC(C)(C)C4)cc2OC)c1 | inactive |
| CC(=O)Oc1ccc2c(=O)c(Oc3ccccc3)c(C(F)(F)F)oc2c1 | 97.6% (active) |
| CCOc1ccc(C2C(C(=O)OCCOC(C)C)=C(C)NC3=C2C(=O)C(C(=O)OC)C(C)C3)cc1 (centres undefined) | 39.6% (inactive) |
| COc1ccc(OC)c(C2/C(=C(/O)c3ccc(C)cc3)C(=O)C(=O)N2CC(C)C)c1 (centres undefined) | 86.7% (active) |
| CCOC(=O)C1CCN(C(=O)c2cn(CC(C)C)c(=O)c3cc(OC)c(OC)cc23)CC1 | 11.2% (inactive) |
| CCCCCCc1cc2c3c(c(=O)oc2cc1OCC(=O)O)CCCC3 | 47.7% (inactive) |
| CCOC(=O)c1c(-c2ccc(F)cc2)csc1NC(=O)C1CCCCC1C(=O)O (centres undefined) | 35.1% (inactive) |
| COC(=O)c1c(-c2ccc(F)cc2)csc1NC(=O)C1CCCCC1C(=O)O (centres undefined) | 72.4% (active) |
| CC(C)C(C(=O)O)N1C(=O)/C(=C/c2ccccn2)SC1=S (centres undefined) | 90.2% (active) |
| O=c1oc2cc(O)ccc2c2c1CCCC2 | inactive |
| CCOc1cc(C2Nc3c(ccc4ccccc34)C3=C2CCCC3=O)cc(Br)c1O (centres undefined) | inactive |
| CCOc1ccccc1C(=O)NC1(C(F)(F)F)C(=O)Nc2c1c(=O)[nH]c(=O)n2-c1ccc(F)cc1 (centres undefined) | 75.2% (active) |
| Cc1cc(NC(=O)CSc2nc3ccccc3c(=O)n2CC2CCC(C(=O)NCCc3ccccc3)CC2)no1 (centres undefined) | inactive |
| Cc1ccn2c(NC(=O)C(C)(C)Oc3ccc(Cl)cc3)c(-c3cccs3)nc2c1 | 6% (inactive) |
| COc1ccc(C2C(C(=O)OC3CCCC3)=C(C)NC3=C2C(=O)CCC3)c(OC)c1OC (centres undefined) | inactive |
| CC(C)C(C(=O)O)n1c(O)c(C2=c3cc(Br)ccc3=NC2=O)sc1=S (centres undefined) | 95.3% (active) |
| O=C(NCCCN1CCC(Cc2ccccc2)CC1)C1CCC(CNS(=O)(=O)c2ccccc2)CC1 (centres undefined) | inactive |

| Compound | inhibition |
| --- | --- |
| COc1ccc(C2C(C(=O)OC3CCCCC3)=C(C)NC3=C2C(=O)CC(c2ccc(Cl)cc2)C3)cc1OC (centres undefined) | 77.5% (active) |
| CN1C(=O)NC(c2cccc([N+](=O)[O-])c2)C2=C1CC(C)(C)CC2=O (centres undefined) | inactive |
| CCCc1cc2c(=O)c(-c3cc4ccccc4o3)coc2cc1OC(C)=O | 33.7% (inactive) |
| CCN(CCCNC(=O)Cn1cnc2sc(C)c(S(=O)(=O)N3CCC(C)CC3)c2c1=O)c1cccc(C)c1 | inactive |
| CCCCCCc1cc2c3c(c(=O)oc2cc1OCC(C)=O)CCC3 | 5.4% (inactive) |
| CCCCN(C)Cc1c(O)ccc2c(=O)c(-c3ccccc3OC)c(C(F)(F)F)oc12 | 3.4% (inactive) |
| O=C1c2cccc3cccc(c23)C(=O)N1CC1CCN(C(=O)C23CC4CC(CC(C4)C2)C3)CC1 | inactive |
| CCOc1ccc(C2C3=C(CC(C)(C)CC3=O)Nc3[nH]n(-c4ccccc4)c(=O)c32)cc1 (centres undefined) | 76% (active) |
| COc1cccc(C(C2C(=O)CC(C)(C)CC2=O)C2C(=O)CC(C)(C)CC2=O)c1 | 53.4% (inactive) |
| CCc1cc2c(=O)c(Oc3ccccc3)c(C(F)(F)F)oc2cc1OC | inactive |
| CC(c1ccccc1)N1C(=O)/C(=C/c2c(N3CCCCC3)nc3ccccn3c2=O)SC1=S (centres undefined) | inactive |
| CC1CCC(C(C)C)C(OCC(O)CN2CCC(CN3C(=O)c4cccc5cccc(c45)C3=O)CC2)C1 (centres undefined) | 93.4% (active) |
| CC(=O)N1CCCc2cc(S(=O)(=O)NC(C(=O)Nc3nc4ccc(C)cc4s3)C(C)C)ccc21 (centres undefined) | inactive |
| CCN(C(=O)c1cccc(F)c1)c1ccc(C(O)(C(=O)OC)C(F)(F)F)cc1 (centres undefined) | 85.1% (active) |
| CC(C)c1nnc(NC(=O)C(C(C)C)N2C(=O)c3ccccc3C2=O)s1 (centres undefined) | 36.6% (inactive) |
| COc1ccc(/C=C2/CCCC3=C2OC(N)=C(C#N)C3c2ccc(OC)c(OC)c2)cc1OC (centres undefined) | inactive |
| COc1ccc(C2NC(=O)NC(C)=C2C(=O)OC2CCCCCC2)cc1 (centres undefined) | inactive |
| N#CC1=C(SCC(=O)Nc2ccc(F)cc2)NC(=O)C(C#N)C12CCCCC2 (centres undefined) | 15.5% (inactive) |
| CCOC(=O)C1=C(C)NC2=C(C(=O)C(C(=O)OC)C(C)C2)C1c1ccc(N(C)C)cc1 (centres undefined) | 10% (inactive) |
| CC1(C)CC(=O)C2=C(C1)Nc1[nH]n(-c3ccccc3)c(=O)c1C2c1ccccc1F (centres undefined) | 55.8% (inactive) |
| CCOCCOC(=O)C1=C(C)NC2=C(C(=O)C(C(=O)OC)C(C)C2)C1c1ccc(N(C)C)cc1 (centres undefined) | 31.5% (inactive) |
